Results as given in PubChem BioAssay (Tox21).
Results filed as inconclusive are left out. The source made the active and inactive calls. Unless noted, calls follow the shape of the dose curve; as a rule, active = well fitted curve in the direction sought with a large enough effect in the repeat runs; inconclusive = weak or mixed curves; inactive = no such curve, though single readings can be large; an effect the other way counts as inactive or inconclusive.

Tests used:
[1] = target: Peroxisome proliferator-activated receptor delta (Homo sapiens) (UniProt Q03181); experiment: qHTS assay to identify small molecule agonists of the peroxisome proliferator-activated receptor delta (PPARd) signaling pathway (AID 743212; calls by dose curve)
Summary of the method: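 Quantitative high-throughput agonist screen in a HEK293H beta-lactamase reporter line under UAS control. Compounds in DMSO, at 37 C. Fluorescence read after 2 h with FRET substrate at room temperature.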

[2] = qHTS assay to identify small molecule antagonists of the peroxisome proliferator-activated receptor delta (PPARd) signaling pathway - cell viability counter screen (AID 743213); also: nearly all actives have a fitted effect of over 50% in size
Summary of the method: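 Luminescence from CellTiter-Glo, added after the bla read and incubated 30 min at room temperature, gives viability of HEK293H PPARd-bla cells exposed to compounds for 17 h at 37 C with 300 nM L165041.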

[3] = qHTS assay to identify small molecule agonists of the farnesoid-X-receptor (FXR) signaling pathway - cell viability counter screen (AID 743218); also: nearly all actives have a fitted effect of over 45% in size
Summary of the method: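 FXR-UAS-bla HEK 293T cells, plated 5 h at 37 C, were exposed to compounds for 16 h at 37 C. CellTiter-Glo was then added to the same wells as the bla readout; luminescence read after 30 min at room temperature.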

[4] = qHTS assay to identify small molecule antagonists of the farnesoid-X-receptor (FXR) signaling pathway - cell viability counter screen (AID 743221; active = well fitted cell-killing curve with a large enough effect in the repeat runs, not every such curve was filed as active; also: nearly all actives have a fitted effect of over 50% in size)
Summary of the method: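 Cytotoxicity is taken from ATP luminescence (CellTiter-Glo, 30 min, room temperature) in FXR-bla HEK 293T cells previously incubated 16 h at 37 C with compound and chenodeoxycholic acid at 50 uM final.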

[5] = qHTS assay to identify small molecule agonists of the vitamin D receptor (VDR) signaling pathway - cell viability counter screen (AID 743224); also: series mostly up to about 63 µM; nearly all actives have a fitted effect of over 50% in size
Summary of the method: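 VDR-bla cells were preincubated 4 h at 37C/5% CO2, then exposed to compounds for 16 h. After the 2 h room-temperature bla FRET read, CellTiter-Glo was added to the same wells and luminescence read after 30 min.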

[6] = qHTS assay to identify small molecule antagonists of the vitamin D receptor (VDR) signaling pathway - cell viability counter screen (AID 743225); also: nearly all actives have a fitted effect of over 50% in size
Summary of the method: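 Same-well multiplex: following 16 h treatment of HEK 293T cells carrying a UAS-driven beta-lactamase reporter with compound and agonist (3 nM final), and a 2 h FRET substrate step, CellTiter-Glo was added and luminescence read after 30 min.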

[7] = qHTS assay to identify small molecule agonists of the NFkB signaling pathway (AID 1159509; active = well fitted curve in the direction sought with a large enough effect in the signal ratio in the repeat runs, not every such curve was filed as active; the % refers to the signal ratio; also: series mostly up to about 61 µM)
Summary of the method: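 After overnight attachment, reporter cells received test compounds, DMSO or positive controls and were incubated 5 hr at 37 C. FRET substrate was then added for 1.5 hr at room temperature before dual-emission fluorescence reading.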

[8] = qHTS assay to identify small molecule agonists of the NFkB signaling pathway - cell viability counter screen (AID 1159515; calls by dose curve; also: series mostly up to about 61 µM; nearly all actives have a fitted effect of over 55% in size)
Summary of the method: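 NFkB-bla ME-180 cells, 2,000/well, were plated overnight at 37 C, 5% CO2, then exposed to compounds in DMSO for 5 hr. After the bla FRET read, CellTiter-Glo was added to the same wells; luminescence was read after 30 min at room temperature.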

[9] = qHTS assay to identify small molecule agonists of the endoplasmic reticulum stress response signaling pathway (AID 1159516; active = well fitted activation curve with a large enough effect in the signal ratio in the repeat runs, not every such curve was filed as active; the % refers to the signal ratio)
Summary of the method: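 CellSensor ESRE-bla HeLa cells, carrying a beta-lactamase reporter driven by the ER stress response element, were plated overnight and exposed to compounds for 5 hr at 37 C. Reporter activity was read as FRET substrate fluorescence after 2 hr at room temperature.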

[10] = qHTS assay to identify small molecule antagonists of the retinoid-related orphan receptor gamma (ROR-gamma) signaling pathway - cell viability counter screen (AID 1159520); also: nearly all actives have a fitted effect of over 50% in size
Summary of the method: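 Tet-on ROR gamma CHO cells were given compounds for 2 hr, then doxycycline hyclate at 1 uM final, and incubated 16 hr at 37 C. Viability was measured as ATP content by CellTiter-Glo luminescence.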

[11] = target: Nuclear receptor ROR-gamma (Homo sapiens) (UniProt P51449); experiment: qHTS assay to identify small molecule antagonists of the retinoid-related orphan receptor gamma (ROR-gamma) signaling pathway (AID 1159521; also: nearly all actives have a fitted effect of over 50% in size; also: potency is read from the fitted curve at half-maximal effect)
Summary of the method: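 Inducible-expression reporter assay: doxycycline (1 uM final) switched on RORγ in CHO cells bearing a ROR response element-luciferase construct, with test compounds present from 2 h beforehand. Decreased luminescence after 16 h defined antagonist activity.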

[12] = qHTS assay to identify small molecule agonists of the AP-1 signaling pathway - cell viability counter screen (AID 1159525; calls by dose curve; also: nearly all actives have a fitted effect of over 55% in size)
Summary of the method: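 AP-1-bla ME-180 cells in Opti-MEM with 0.5% dialyzed FBS, compound exposure 5 h at 37 C in 15-point titration. Viability read in the same wells as ATP content by CellTiter-Glo luminescence, normalised to tetra-n-octylammonium bromide and DMSO controls.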

[13] = qHTS assay to identify small molecule agonists of the AP-1 signaling pathway (AID 1159526; calls by dose curve; also: potency is read from the fitted curve at half-maximal effect)
[14] = qHTS assay to identify small molecule agonists of the peroxisome proliferator-activated receptor delta (PPARd) signaling pathway - cell viability counter screen (AID 743211); also: nearly all actives have a fitted effect of over 55% in size
Summary of the method: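 Tox21 library compounds, delivered in DMSO, were incubated 17 h with PPARd-bla HEK293H cells; cytotoxicity was taken from CellTiter-Glo luminescence read 30 min after reagent addition.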

[15] = target: Peroxisome proliferator-activated receptor delta (Homo sapiens) (UniProt Q03181); experiment: qHTS assay to identify small molecule antagonists of the peroxisome proliferator-activated receptor delta (PPARd) signaling pathway (AID 743215; active = well fitted inhibition curve with a large enough effect in the signal ratio in the repeat runs, not every such curve was filed as active; the % refers to the signal ratio;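 also: cells stimulated with agonist L165041 at 300 nM final during compound exposure; series mostly up to about 62 µM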)
Summary of the method: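 PPARd UAS-bla HEK293H cells were pre-incubated 5 h at 37 C, then given test compounds in DMSO plus agonist L165041 (300 nM final). After 17 h at 37 C, beta-lactamase FRET substrate was added; fluorescence read after 2 h at room temperature.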

[16] = target: Vitamin D3 receptor (Homo sapiens) (UniProt P11473); experiment: qHTS assay to identify small molecule agonists of the vitamin D receptor (VDR) signaling pathway (AID 743222; calls by dose curve)
Summary of the method: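 VDR-bla cells were plated 4 h at 37C/5% CO2, then exposed to compounds in DMSO for 16 h. After LiveBLAzer B/G FRET substrate addition and 2 h at room temperature, beta-lactamase reporter fluorescence was read.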

[17] = target: Vitamin D3 receptor (Homo sapiens) (UniProt P11473); experiment: qHTS assay to identify small molecule antagonists of the vitamin D receptor (VDR) signaling pathway (AID 743223; active = well fitted inhibition curve with a large enough effect in the signal ratio in the repeat runs, not every such curve was filed as active; the % refers to the signal ratio)
Summary of the method: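 Quantitative HTS in VDR-bla reporter cells stimulated with 1alpha,25-dihydroxyvitamin D3, 3 nM final. Compound exposure 16 h, 37C, 5% CO2. Read-out: beta-lactamase FRET substrate fluorescence, 2 h RT.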

[18] = qHTS assay to identify small molecule agonists of the endoplasmic reticulum stress response signaling pathway - cell viability counter screen (AID 1159517; calls by dose curve)
Summary of the method: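 Counter-screen wells were identical to the reporter wells. Cells were plated at 1,500 per well and dosed for 5 hr, then read for luminescence 30 min after CellTiter-Glo addition.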

[19] = target: Bile acid receptor (Homo sapiens) (UniProt Q96RI1); experiment: qHTS assay to identify small molecule antagonists of the farnesoid-X-receptor (FXR) signaling pathway (AID 743217; active = well fitted inhibition curve with a large enough effect in the signal ratio in the repeat runs, not every such curve was filed as active; the % refers to the signal ratio)
Summary of the method: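 FXR-UAS-bla HEK 293T cells pre-incubated 5 h at 37 °C, then exposed to compounds with chenodeoxycholic acid (50 uM final) for 16 h at 37 °C. Beta-lactamase reporter read by LiveBLAzer B/G FRET substrate fluorescence after 2 h at room temperature.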

[20] = target: Bile acid receptor (Homo sapiens) (UniProt Q96RI1); experiment: qHTS assay to identify small molecule agonists of the farnesoid-X-receptor (FXR) signaling pathway (AID 743220; active = well fitted activation curve with a large enough effect in the signal ratio in the repeat runs, not every such curve was filed as active; the % refers to the signal ratio)
Summary of the method: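 Beta-lactamase reporter under UAS control in GeneBLAzer FXR HEK 293T cells (5000/well) measured with LiveBLAzer FRET substrate after 2 h at room temperature. Compound exposure lasted 16 h at 37C.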

Measured: Potency

Chain of Bile acid receptor (Homo sapiens) (Q96RI1 whole entry, looked up): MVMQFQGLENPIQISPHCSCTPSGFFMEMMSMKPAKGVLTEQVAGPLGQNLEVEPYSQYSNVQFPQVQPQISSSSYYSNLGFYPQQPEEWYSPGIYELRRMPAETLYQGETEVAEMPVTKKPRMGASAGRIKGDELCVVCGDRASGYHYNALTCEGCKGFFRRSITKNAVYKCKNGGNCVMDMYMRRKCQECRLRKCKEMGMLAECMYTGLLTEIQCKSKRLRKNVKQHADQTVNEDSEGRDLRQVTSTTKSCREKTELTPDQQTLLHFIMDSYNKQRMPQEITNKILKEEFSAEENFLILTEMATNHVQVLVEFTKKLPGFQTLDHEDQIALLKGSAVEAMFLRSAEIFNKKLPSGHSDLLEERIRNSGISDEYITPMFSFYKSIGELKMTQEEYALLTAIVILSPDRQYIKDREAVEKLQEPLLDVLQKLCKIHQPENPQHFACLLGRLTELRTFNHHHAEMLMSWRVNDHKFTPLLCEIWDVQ
Chain of Vitamin D3 receptor (Homo sapiens) (P11473 whole entry, looked up): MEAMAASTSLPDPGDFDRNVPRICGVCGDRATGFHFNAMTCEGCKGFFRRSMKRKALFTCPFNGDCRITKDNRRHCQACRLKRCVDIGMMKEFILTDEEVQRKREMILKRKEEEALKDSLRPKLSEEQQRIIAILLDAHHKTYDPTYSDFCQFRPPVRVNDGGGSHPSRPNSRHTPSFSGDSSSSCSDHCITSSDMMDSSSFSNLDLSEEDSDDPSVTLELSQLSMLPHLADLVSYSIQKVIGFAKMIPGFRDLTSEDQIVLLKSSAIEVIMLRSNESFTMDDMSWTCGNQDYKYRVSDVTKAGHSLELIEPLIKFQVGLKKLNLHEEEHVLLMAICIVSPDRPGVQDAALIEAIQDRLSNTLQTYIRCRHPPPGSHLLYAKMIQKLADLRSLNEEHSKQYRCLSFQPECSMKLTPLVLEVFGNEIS
Chain of Peroxisome proliferator-activated receptor delta (Homo sapiens) (Q03181 whole entry, looked up): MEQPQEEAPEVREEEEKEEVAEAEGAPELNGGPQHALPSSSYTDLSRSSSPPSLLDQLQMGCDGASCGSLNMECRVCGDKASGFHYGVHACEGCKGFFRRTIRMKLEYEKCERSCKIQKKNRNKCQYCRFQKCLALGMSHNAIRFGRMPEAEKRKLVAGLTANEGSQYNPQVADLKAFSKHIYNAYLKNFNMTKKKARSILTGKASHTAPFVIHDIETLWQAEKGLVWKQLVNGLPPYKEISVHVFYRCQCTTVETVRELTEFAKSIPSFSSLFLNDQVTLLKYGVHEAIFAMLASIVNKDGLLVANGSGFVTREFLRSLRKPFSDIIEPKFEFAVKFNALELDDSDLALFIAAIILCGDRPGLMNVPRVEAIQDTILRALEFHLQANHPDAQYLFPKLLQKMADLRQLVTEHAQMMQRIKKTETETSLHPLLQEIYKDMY

CSc1nc(NC2CC2)nc(NC(C)(C)C)n1
inactive: [1] | [2] | [3] | [4] | [5] | [6] | [7] | [8] | [9] | [10] | [11] | [12] | [13]

C[C@H](O)C(=O)Nc1c(I)c(C(=O)NC(CO)CO)c(I)c(C(=O)NC(CO)CO)c1I
inactive: [14] | [1] | [2] | [15] | [4] | [16] | [17] | [5] | [6] | [7] | [8] | [9] | [10] | [11] | [12] | [13]

CCCc1ccccc1O
inactive: [14] | [2] | [3] | [4] | [16] | [17] | [5] | [8] | [9] | [18] | [10] | [11] | [12] | [13]

OCc1ccccn1
inactive: [14] | [1] | [2] | [15] | [3] | [4] | [6] | [8] | [9] | [18] | [10] | [11] | [12] | [13]

CC1CCN(CCCC(=O)c2ccc(F)cc2)CC1
inactive: [14] | [2] | [19] | [20] | [4] | [8] | [9] | [18] | [10] | [11] | [12] | [13]

COCc1ccc(COC)cc1
inactive: [14] | [2] | [15] | [19] | [3] | [4] | [17] | [5] | [6] | [8] | [9] | [18] | [10] | [11] | [12] | [13]

CCCC(=O)O[C@]1(C(=O)CCl)[C@@H](C)C[C@H]2[C@@H]3CCC4=CC(=O)C=C[C@]4(C)[C@@]3(F)C(=O)C[C@@]21C
inactive: [1] | [2] | [19] | [3] | [4] | [16] | [5] | [8] | [9] | [10] | [12] | [13]
active: [11] 10.6 µM

c1cc(CN2CCCCC2)cc(OCCCNc2nc3ccccc3s2)c1
active: [11] 26.6 µM | [13] 26.8 µM
inactive: [15] | [3] | [4] | [16] | [5] | [8] | [9] | [18] | [10] | [12]

NC(CS)C(=O)O (stereo unspecified)
inactive: [14] | [1] | [15] | [4] | [16] | [5] | [8] | [9] | [18] | [10] | [11] | [12] | [13]

CCCCc1ccc(N)cc1
inactive: [14] | [2] | [3] | [16] | [17] | [5] | [6] | [8] | [9] | [10] | [11] | [12] | [13]

C=CC(=O)OCCCCCC
inactive: [14] | [1] | [2] | [3] | [4] | [5] | [6] | [8] | [9] | [10] | [12] | [13]

C=C(C)[C@H]1CC=C(C)CC1
inactive: [14] | [2] | [4] | [5] | [6] | [8] | [9] | [10] | [12] | [13]

NC(=O)Nc1nc2ccccc2[nH]1
inactive: [14] | [1] | [2] | [15] | [19] | [3] | [4] | [16] | [17] | [5] | [6] | [8] | [9] | [10] | [11] | [12] | [13]

CC(C)N1C(=O)c2ccccc2C1=O
inactive: [14] | [1] | [2] | [15] | [4] | [16] | [17] | [5] | [6] | [8] | [9] | [10] | [11] | [12] | [13]

C=CC(=O)N1CCOCC1
inactive: [1] | [2] | [19] | [3] | [4] | [16] | [5] | [6] | [8] | [9] | [18] | [10] | [11] | [12] | [13]

CNc1ncnc2nc[nH]c12
inactive: [14] | [1] | [15] | [3] | [16] | [5] | [6] | [8] | [9] | [18] | [10] | [11] | [12] | [13]

O=C(O)C1CCC1
inactive: [14] | [1] | [2] | [15] | [3] | [4] | [16] | [17] | [5] | [6] | [8] | [9] | [18] | [10] | [11] | [12] | [13]

O=C1OC(=O)c2cc([N+](=O)[O-])ccc21
inactive: [14] | [1] | [2] | [15] | [4] | [16] | [17] | [5] | [6] | [8] | [9] | [18] | [10] | [11] | [12] | [13]

NC(=O)c1c(Cl)cccc1Cl
inactive: [14] | [1] | [2] | [15] | [19] | [4] | [16] | [17] | [5] | [6] | [8] | [9] | [18] | [10] | [11] | [12] | [13]

NC1CCN(c2cccc(Cl)n2)CC1
inactive: [14] | [1] | [2] | [19] | [3] | [4] | [16] | [17] | [5] | [6] | [8] | [9] | [18] | [10] | [11] | [12] | [13]
